Assay outcomes: PubChem BioAssay, National Center for Advancing Translational Sciences (NCATS)
D1 potentiator: human D1 dopamine receptor positive modulation | HEK293 TREx D1 cells, calcium flux, dopamine EC20 potentiation | actives 0.036% (n = 360,000) | potentiation, % at 10 µM | P21728 | AID 504651; in the data active means potentiation above about 30%; further: 0% is about no effect
Target sequence (P21728 whole entry, looked up): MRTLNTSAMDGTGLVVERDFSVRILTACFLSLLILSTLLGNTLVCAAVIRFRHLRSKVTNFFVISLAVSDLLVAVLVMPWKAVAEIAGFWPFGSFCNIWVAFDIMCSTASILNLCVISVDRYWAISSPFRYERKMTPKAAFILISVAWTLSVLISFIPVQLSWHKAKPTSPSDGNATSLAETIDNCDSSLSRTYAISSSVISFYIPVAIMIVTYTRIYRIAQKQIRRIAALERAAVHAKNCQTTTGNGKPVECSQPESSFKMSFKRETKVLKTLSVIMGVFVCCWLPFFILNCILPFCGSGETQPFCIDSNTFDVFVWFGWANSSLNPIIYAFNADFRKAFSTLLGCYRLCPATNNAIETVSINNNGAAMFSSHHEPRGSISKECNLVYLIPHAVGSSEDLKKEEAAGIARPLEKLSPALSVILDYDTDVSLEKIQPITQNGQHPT
D1 antagonist: blocks dopamine activation of the human D1 receptor; P21728; HEK293 TREx D1 cells, calcium flux, dopamine EC80; active compounds read low; activity change, negative = inhibition, % at 10 µM; actives 3.2% (n = 360,000); AID 504652; in the data active means activity change below about -30%; further: on the % scale 0 is the no-effect control and ±100 the full control effect
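Inducible Hek293 Trex D1 cells (tetracycline, overnight, 30 C). Calcium dye 30–90 min RT. Antagonist mode: EC80 dopamine added after 180 s compound read.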
TRHR ag: agonists of human TRH receptor; P34981; TRHR cells, calcium flux fluo-8, FDSS agonist mode; activation, % at 2 µM; actives 0.18% (n = 360,000); AID 493084; further: 0% is about no effect
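Fluo-8-loaded TRHR cells; 10 s baseline, compound added, kinetic Ca2+ fluorescence read 1/s, agonist mode.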
D1 agonist: human D1 receptor agonism; P21728; HEK293 T-REx D1 cells, calcium flux, agonist mode; activation, % at 2 µM; actives 1% (n = 360,000); AID 504660; further: 0% is about no effect
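Inducible HEK293 T-REx D1 cells, force-coupled to calcium signalling, were plated at 4000 cells/well with tetracycline and held overnight at 30 C. After no-wash calcium dye loading, compound-evoked calcium rise over 180 s flagged agonists.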
TRHR enhancer: TRH receptor (human) allosteric enhancement; P34981; TRHR cells, fluo-8 calcium fluorescence, EC20 TRH enhancement; enhancement, % at 2 µM; actives 0.66% (n = 360,000); AID 493056; in the data active means enhancement above about 30%; further: 0% is about no effect
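TRHR-expressing cells loaded with fluo-8 calcium dye were read kinetically (ex 480/em 530) during compound addition, then stimulated with an EC20 of TRH (10 nM final). Enhancement of the Gq-mediated intracellular calcium response was scored.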
* hit, by the source's call; . = not tested or not shown. The list is not random: actives were taken first. Their share in the collection is about 4.7%. Unless noted, no stated cut-off is given here; in the data, active means activation above about 30%; inactive means the rest.

SMILES	D1 potentiator	D1 antagonist	TRHR ag	D1 agonist	TRHR enhancer
COc1ccc(C(CNC(=O)c2ccc(Cl)c(S(=O)(=O)N3CCCC3)c2)N2CCCC2)cc1 (configuration not stated)	10.6	5.0	0.2	5.9	-3.8
CCN1CCN(Cc2c(O)ccc3c2O/C(=C\c2ccccc2)C3=O)CC1	-5.7	-22.2	9.6	51.5*	3.3
Cc1ccccc1C(=O)Nc1nnc(S(=O)(=O)N2CCCc3ccccc32)s1	-0.2	-15.6	0.8	0.9	15.8
CSc1cc(C)nc(N(C)C(C)=O)n1	2.9	-4.1	0.1	2.3	-6.0
O=C(Cc1ccccc1)Nc1ccc(NC(=O)c2cccs2)cc1	-3.8	-30.3*	-0.5	1.4	-0.3
Cc1ccccc1S(=O)(=O)Nc1cccnc1	-4.2	1.4	-0.2	0.5	-1.0
FC(F)(F)c1cccc(Nc2nc3nonc3nc2Nc2ccc(Cl)cc2)c1	-4.8	-47.8*	6.2	51.4*	-8.8
CCc1noc(-c2ccc(N3CCCCC3C)c([N+](=O)[O-])c2)n1 (configuration not stated)	-3.3	-26.2	0.7	7.4	-2.5
COc1ccc(NC(=S)N(CCO)Cc2ccccc2)cc1	-5.5	0.4	0.2	0.7	-5.5
COC(=O)c1ccc(/C=N/OCC(=O)NCc2ccc(F)cc2)cc1	-4.0	-50.9*	-1.2	0.8	-1.3
CNc1cc(C)nc(N2CCOCC2)n1	0.8	-0.7	1.8	2.1	-0.6
O=C(CN1CCN(S(=O)(=O)c2ccccc2Cl)CC1)NCC1(N2CCOCC2)CCCCC1	-2.4	-3.2	-0.3	2.5	-3.3
COc1cccc(C(=O)Nc2cccc3ccccc23)c1OC	3.6	-35.3*	-0.4	2.4	5.5
COc1ccc(OCC(=O)Nc2cccc(-c3nc4ccccc4s3)c2C)cc1	-1.1	-15.5	-1.0	35.0*	0.7
Cc1ccc2c(=O)cc(C(=O)Nc3sc4c(c3C(=O)NCc3ccco3)CCCC4)oc2c1C	0.1	-15.3	0.3	1.9	5.1
O=C(COC(=O)CCC1CCCC1)Nc1ccc(F)cc1	.	20.3	0.4	4.3	2.6
Cc1ccc2onc(CC(=O)Nc3ccc(C(C)C)cc3)c2c1	-4.0	-74.3*	-0.2	-0.2	-6.1
COC(=O)c1sc(NC(=O)c2c(C)noc2C)nc1C	-8.5	-32.5*	0.1	3.7	-0.5
Cc1ccc(OCC(=O)N(c2ccc(C)cc2)S(=O)(=O)c2ccc(Cl)cc2)cc1	1.5	-10.0	-0.2	-0.1	-6.9
COc1ccccc1NC(=O)CSc1nnc(Cc2cccn2C)n1CCc1ccccc1	-7.0	-31.1*	0.1	3.2	-8.6
COc1cc(/C=N/NC(=O)CNC(=O)c2ccco2)ccc1O	-2.3	-48.1*	0.0	3.8	-7.1
Cc1ccc(C(=O)NCC(=O)NCC(=O)OCC(=O)c2ccc(F)cc2)cc1	-2.9	-52.4*	-0.5	1.9	-0.8
CC(=O)Nc1ccc2nc(CN3CCN(CC(C)C)C(CCO)C3)ccc2c1 (configuration not stated)	-3.2	-19.5	1.1	1.5	-3.5
COc1ccc(CNS(=O)(=O)c2ccc(N3CCCCS3(=O)=O)cc2)cc1	-0.6	-14.4	1.1	15.6	-5.9
Oc1c(C=Nc2cccnc2)sc2ccccc12	4.2	8.7	1.3	5.0	-0.5
CC1Cc2cc(-c3csc(NC(=O)Cc4cccs4)n3)ccc2N1S(C)(=O)=O (configuration not stated)	-5.0	-42.3*	-1.0	8.4	-8.4
CCCn1c(=O)c2sccc2n2c(CCCC(=O)NC3CCC(C)CC3)nnc12 (configuration not stated)	8.9	-7.0	-0.3	-0.2	36.7*
